High-throughput results deposited in PubChem BioAssay by several laboratories.
Arbovirus anti – antivirals against arbovirus infection, primary screen, cell-based, full library, 10K replicate subset; 200,000 compounds, 0.37% hits; AID 1251, 2008; inhibition, % at 10 µM; arbovirus infection cell-based antiviral screen; in the data active means inhibition above about 30%
Hsp70 activator – Hsp70 transcriptional activators, primary screen, cell-based, HeLa, Hsp70 promoter luciferase, luminescence, 10 µM; HeLa Hsp70 promoter luciferase reporter; scaled: vehicle 0, proteasome-inhibitor control 100%; activation, % at 10 µM; 200,000 compounds, 0.04% hits; AID 1203, 2008;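 active means activation above the mean across all tested compounds plus 3 SD, cutoff set per campaign, cut at about 5.5% in these data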;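 further: 100% = MG132 at 30 µM as the positive control and 0% = DMSO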
PKD1 inh – inhibitors of human PKD1 kinase, biochemical, fluorescence polarization | inhibition, % (test concentration not listed) | PKD1 kinase fluorescence polarization assay | Serine/threonine-protein kinase D1 (Homo sapiens), Q15139 | 200,000 compounds, 0.056% hits | AID 797, 2007; in the data active means inhibition above about 50%
Efa HMGR inh – inhibitors of E. faecalis class II HMGR, primary screen, biochemical, Enterococcus faecalis. HMG-CoA reductase (Enterococcus faecalis, mvaE). purified E. faecalis HMGR, NADPH absorbance 340 nm kinetic. inhibition, % at 10 µM. 190,000 compounds, 0.41% hits;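 active means inhibition above a set limit, the median over all tested compounds plus 3 SD, cut at about 9.5% in these data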;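 further: enzyme runs in reverse so mevalonate oxidation gives rising NADPH absorbance; 0% = complete reaction with DMSO and 100% = background rate lacking mevalonate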
Wee1 degr inh – Wee1 degradation inhibitors, primary screen, cell-based, HeLa, Wee1K328M-luciferase, luminescence | HeLa Luc-Wee1K328M stability; 100% = proteasome inhibitor MG132 effect | 220,000 compounds, 1.2% hits | Wee1-like protein kinase (Homo sapiens), P30291 | reporter increase, % at 5 µM;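 active means activation above the mean of all tested compounds plus 3 SD, set per screening run, cut at about 8.8% in these data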;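 further: cells exposed to compound for 20 h before luminescence read; 0% = DMSO alone and 100% = MG132 at 30 µM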
Target sequence (P30291 whole entry K328M): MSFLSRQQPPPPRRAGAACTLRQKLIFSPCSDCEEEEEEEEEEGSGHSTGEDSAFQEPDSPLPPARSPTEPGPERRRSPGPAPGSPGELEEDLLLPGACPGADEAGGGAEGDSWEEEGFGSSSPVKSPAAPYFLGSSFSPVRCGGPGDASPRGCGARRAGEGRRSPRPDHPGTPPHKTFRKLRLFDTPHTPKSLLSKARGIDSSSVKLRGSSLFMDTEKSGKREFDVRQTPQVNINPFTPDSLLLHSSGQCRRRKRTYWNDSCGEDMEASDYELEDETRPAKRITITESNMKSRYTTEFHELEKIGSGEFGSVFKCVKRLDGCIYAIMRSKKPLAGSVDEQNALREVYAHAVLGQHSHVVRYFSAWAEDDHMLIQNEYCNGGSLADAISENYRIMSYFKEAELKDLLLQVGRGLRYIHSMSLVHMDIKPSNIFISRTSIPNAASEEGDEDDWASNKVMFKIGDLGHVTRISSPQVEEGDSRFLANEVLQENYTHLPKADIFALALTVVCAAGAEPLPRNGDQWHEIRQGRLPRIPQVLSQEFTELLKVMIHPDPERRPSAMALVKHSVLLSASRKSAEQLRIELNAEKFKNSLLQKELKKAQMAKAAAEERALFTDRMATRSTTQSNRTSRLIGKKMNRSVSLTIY
Wee1 degr conf – Wee1 degradation inhibitors, confirmation, cell-based, HeLa, Wee1K328M-luciferase, luminescence, triplicate | shares compounds with Wee1 degr inh | HeLa Luc-Wee1K328M degradation; vehicle 0%, proteasome-blocked wells 100% | 1,100 compounds, 4% hits | AID 1410, 2008 | activation, % at 5 µM; in the data active means activation above about 8.9%
* hit, by the source's call; . = not tested or not shown. Hits are enriched below; roughly 2% of the tested compounds scored in any of these assays.

SMILES | Arbovirus anti | Hsp70 activator | PKD1 inh | Efa HMGR inh | Wee1 degr inh | Wee1 degr conf
C(=N\Nc1nc2ccccc2s1)/c1cccs1 | 18 | 0 | -4 | -1 | 14* | 5
CCN(CC)S(=O)(=O)c1cc(C(=O)N(C)CC(=O)Nc2ccc(Cl)cc2)ccc1Cl | -4 | 0 | 4 | -1 | 12* | 0
CC(C)(C)NC(=O)/C(=C/c1ccccc1F)NC(=O)c1ccc([N+](=O)[O-])cc1 | 20 | 0 | 8 | 2 | 15* | 2
O=C(N/N=C/c1ccc(Cl)cc1Cl)c1cccc(F)c1 | -14 | 1 | -12 | -7 | 1 | .
Cc1cc(NC(=O)CSc2nnc(N)s2)c([N+](=O)[O-])cc1C | 4 | 0 | -5 | -6 | -3 | .
CC(C)CC(=O)NC(c1ccccc1Cl)c1c(O)ccc2ccccc12 (configuration not stated) | -10 | 0 | 2 | -1 | 21* | 2
C=CCn1c(SCC(=O)c2c(N)n(C)c(=O)n(C)c2=O)nnc1-c1ccccc1F | 1 | 0 | -3 | -2 | 5 | .
CCc1cc(CN2CCOCC2)c(NC(=O)c2ccccc2)s1 | -10 | 1 | -2 | 1 | 1 | .
Cc1ccc(N2CCN(c3ccc(NCc4nc5ccccc5n4C)cc3)CC2)cc1 | -12 | 0 | 4 | 1 | -2 | .
COC(=O)c1ccccc1NC(=O)CN1CCC(C)CC1 | 3 | 0 | -10 | 4 | 8 | .
CSC(=Nc1cccc(C)c1)NC#N | 2 | 0 | 8 | 1 | 0 | .
C=CCNC(=O)N[C@@H](Cc1ccccc1)C(=O)OC | . | . | . | . | 0 | .
O=C(Nc1ccc(Cl)cn1)C1COc2ccccc2O1 (configuration not stated) | -3 | 0 | -1 | 2 | 19* | 1
CN(C)c1ccc(NC(=O)CCn2c(=S)oc3ccccc32)cc1 | 1 | 0 | 2 | -7 | 11* | 2
O=c1c2sc(-c3ccccc3)cc2nc2n1CCC2 | -11 | 0 | -3 | -1 | 4 | .
O=C(CSc1ncccn1)N/N=C/c1ccccc1[N+](=O)[O-] | 12 | 0 | -2 | 6 | -1 | .
O=C(CSc1nnnn1-c1ccc(F)cc1)NCc1cccs1 | -2 | 0 | 1 | -2 | 0 | .
Cc1ccc(CSCC(=O)N2CCOCC2)cc1 | 11 | 0 | 2 | -6 | 13* | 0
CC(=O)OCC(=O)c1ccc2ccn(C(C)=O)c2c1 | 4 | 0 | -2 | -2 | 14* | 0
CCOC(=O)CSc1nnc(CNC(=O)c2ccccc2OC)n1-c1ccc(OC)cc1 | 8 | 0 | -12 | -4 | 12* | -4
Cc1cccc(CCNC(=O)COc2cc(=O)n(C)c3ccccc23)c1 | -7 | 0 | 2 | -2 | 11* | -1
O=C(Nc1ccccc1)Nc1nnc(-c2ccccc2)o1 | 3 | 0 | 17 | 4 | -1 | .
Cc1onc(-c2ccccc2)c1C(=O)N1CCN(C)CC1 | 5 | 0 | -7 | -6 | 17* | -1
Cc1cc(/C=C2\SC(=S)NC2=O)c(C)n1-c1ccccc1 | . | . | . | . | 15* | 4
Oc1ccc(Nc2ccnc3cc(Cl)ccc23)cc1 | . | . | . | . | -2 | .
N#CC1=C(N)SC(N)=C(C#N)C1c1ccnc2ccccc12 | -3 | 0 | 4 | -1 | -3 | .
O=C(CNC(=O)c1ccc(-c2ccccc2)cc1)OCc1c(F)cccc1Cl | -2 | 0 | -1 | -3 | 3 | .
C[C@H](NC(=O)c1ccccc1Cl)C(=O)NCc1cccs1 | 11 | 0 | 0 | 1 | 0 | .
COc1ccc(C(=O)Nc2cccc(C)c2)cc1 | 2 | 0 | -5 | 2 | 12* | 0
